Bioassay records from PubChem.
Sampled rows, rich in hits. Any-hit rate of the full collection: about 5.5%.
Coupling enz = inhibits coupling enzyme system, counter-screen for aldolase hits; coupling enzyme system counterscreen, AmpLite Red fluorescence; activity change, negative = inhibition, % at 58.2 µM, hits read low; 0.67% of 290,000 active; AID 2472; in the data active = activity change below about -30%
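Final compound at 57.5 uM, incubated 10 min at RT with coupling enzyme reagent (glyceraldehyde-3-phosphate), then 20 min with substrate and AmpLite Red detection. Fluorescence read at 525/598 nm; tests interference with the coupling assay, not aldolase inhibition.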
Giardia kill = kills Giardia lamblia; activity change, % at 7.66 µM, hits read low; 0.15% of 340,000 active; AID 540267; Giardia lamblia trophozoite viability; in the data active = activity change below about -80%; inconclusive = between about -30% and that limit;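 note: parasites exposed to compound for two days anaerobically before the ATP read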
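Compounds were tested on trophozoites seeded at 100 cells/well and held 48 hrs at 37 deg C anaerobically. An ATP-based luminescent kit measured the remaining live cells.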
Sfp inh = blocks B. subtilis Sfp PPTase activity; Q9F4F7; Biochemical Sfp PPTase activity, qHTS; Potency, µM, hits mostly inhibitors; 3.5% of 310,000 active; AID 1490;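 note: the enzyme is Sfp with the accession as filed and its product quenches rhodamine fluorescence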
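Compounds were incubated with enzyme (final 15 nM) for 15 min at room temperature before substrate addition started the reaction. Fluorescence at 525 nm excitation, 598 nm emission was recorded immediately and after 30 minutes.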
ELG1 repair inh = inhibitors of ELG1-dependent DNA repair in HEK293T cells; HEK293T ELG1-luciferase reporter, luminescence, 16 h; DNA damage induced by 5-fluorouridine; AID 504467; Potency, µM (titrated, usually from 46.1 µM), hits mostly inhibitors; 2.3% of 330,000 active; note: nearly all actives have a fitted effect of over 55% in size
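5-Fluorouridine DNA damage + compound/DMSO, 2,000 cells/well, 16 h, 37 °C/5% CO2. ONE-Glo, 30 min RT, luminescence. Readout = decrease in reporter signal.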
Large screens that a line does not name were inactive. Unless noted, calls come from the whole dose curve; as a rule, active = well fitted curve in the direction sought with a large enough effect; inconclusive = small, poorly fitted or top-dose-only effect, or another doubt; inactive = no such curve, though single readings can be large; an effect the other way counts as inactive or inconclusive.

COc1cccc(C(=O)N/N=C/c2ccc(Oc3ccc([N+](=O)[O-])cn3)c(OC)c2)c1	none
Cc1cc(C)cc(NC(=O)c2cccc(C(=O)Nc3cc(C)cc(C)c3)n2)c1	Sfp inh 56µM
COc1ccccc1C(=O)CC(=O)C(=O)Nc1cccc([N+](=O)[O-])c1C	ELG1 repair inh 18µM
COc1cccc(Cn2c(=O)c(C)nc3cnc(Nc4ccccc4)nc32)c1	none (no result: Giardia kill, ELG1 repair inh)
CCn1c(CSc2n[nH]c(N)n2)nc2cc(C(=O)O)ccc21	Sfp inh 79µM, ELG1 repair inh inconclusive
N[C@@H](C(=O)O)c1ccc(C(=O)O)c(O)c1	none (no result: Giardia kill, ELG1 repair inh)
Cc1nc(N2CCCCC2)sc1C(=O)c1ccc(Cl)c([N+](=O)[O-])c1	Sfp inh inconclusive, ELG1 repair inh 18µM (no result: Giardia kill)
COc1ccc(OCC2Cc3c(-c4ccccc4)nc4c(c3CO2)CN(CCOc2ccccc2)CC4)cc1 (stereo not given)	none (no result: Giardia kill, ELG1 repair inh)
COc1cc2nc(SCc3ccc(F)cc3)n(Cc3cccs3)c(=N)c2cc1OC	ELG1 repair inh inconclusive
CN1CCN(c2ccc(NC(=O)COc3ccccc3[N+](=O)[O-])cc2)CC1	none
